Holding throughout (test): NCI-60 one-dose screen, 48 h (100 = growth as untreated, 0 = no growth, -100 = all killed)
Common to all, as to settings: 10 µM unless noted

Assay [1] relates to HCT-15 colon.
Assay [2] deals with HT29 colon.
Assay [3] has as its system SNB-75 CNS.
The test system of assay [4] is SNB-19 CNS.
Assay [5] has as its system U251 CNS.
Assay [6] relates to PC-3 prostate.
The subject of assay [7] is SK-MEL-5 melanoma.
For assay [8], the system named is UACC-62 melanoma.
Assay [9] has as its system LOX IMVI melanoma.
The test system of assay [10] is SK-MEL-28 melanoma.
Assay [11] relates to SK-MEL-2 melanoma.
Assay [12] has as its system EKVX NSCLC.
In assay [13] the test system is SN12C renal.
Assay [14] has as its system UO-31 renal.
In assay [15] the test system is TK-10 renal.
Assay [16] deals with ACHN renal.
Assay [17] deals with CAKI-1 renal.
Assay [18] deals with A498 renal.
Assay [19] has as its system CCRF-CEM leukemia.
Assay [20] has as its system MOLT-4 leukemia.

Compounds without any hit were thinned out: in the full panel of roughly 83,000, 20% have a hit.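 Cell lines were cultured in 96-well plates, exposed to a single compound concentration, and assessed for percent growth 48 hours later.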 A number with no mark means an inactive call. Calls of active or inactive are those of the source. The calls were made as follows: active = growth percent below 10; inactive = the rest.

Consider `ICCC(c1ccccc1)(c1ccccc1)c1ccccc1`, for which the growth was 27.7% in assay [1]; 2.63% (active) in assay [2]; 50.3% in assay [3]; 65.3% in assay [4]; 23% in assay [5]; 49.4% in assay [6]. For the same compound, the growth in [7] is -49.5% (active); in [8], -35.3% (active); in assay [9], 16.3%; in [10] it was -70% (active); in [11], 48.7%; in assay [12], 88.4%. For the same compound, the growth in [13] is 69.7%; in assay [14], 49.6%; in assay [15], 73.5%; in assay [16], 68.9%; in assay [17], 74.9%; in [18], 51.7%. Also, the values for the growth in assay [19] and in assay [20] were 31.6% and 39.4%, respectively.

Turning to `O=C(COc1ccc(/C=C2\Oc3ccc4ccccc4c3C2=O)cc1)c1ccc([N+](=O)[O-])cc1`, the growth in assay [1] is 88.4%; in assay [2], 109%; in assay [3], 91.3%; in assay [4], 94.6%; in assay [5], 94.4%; in assay [6], 86.8%. The growth in assay [7] was 92.3%; in assay [8] it was 91.7%; in assay [9] it was 35.5%; in assay [10], 106%; in assay [11] it was 48.6%; in assay [12] it was 100%. Further, the growth is 89.7% in assay [13]; 2.26% (active) in assay [14]; 117% in assay [15]; 107% in assay [16]; 101% in assay [17]; 103% in [18]. Also, the growth in [19] is -17.2% (active); in [20], 20.4%.

Consider `O=C(Nc1nc2ccc(OC(F)(F)F)cc2s1)c1ccc(F)cc1`, for which the growth is 12% in [1]; 15.7% in [2]; 73.7% in [3]; 12.3% in assay [4]; 6.58% (active) in [5]; 12.4% in assay [6]. Besides, the growth in assay [7] is -7.36% (active); in assay [8] it was 7.77% (active); in [9], 11.3%; in [10] it was 33.5%; in assay [11], -22.6% (active); in [12], 15.6%. Besides, the growth in assay [13] was 13.3%; in assay [14], -4.24% (active); in [15], 21.8%; in [16], 7.56% (active); in assay [17] it was 6.43% (active); in assay [18], 16.4%. The growth is 32.1% in assay [19] and 13.8% in [20].

Consider `Cc1ccccc1NC(=O)NC(CC(N)=O)c1ccc2c(c1)nc(-c1cccc(Oc3ccc(C(C)(C)C)cc3)c1)n2CCCN1CCCCC1C` (stereo not given), for which the growth in [1] is 92.3%; in assay [2], -34.6% (active); in assay [3] it was 62.5%; in assay [4] it was 46.2%; in assay [5], -74.2% (active); in [6], 29.7%. For the same compound, the growth in assay [7] is -73% (active); in [8], 82.7%; in assay [9], -73% (active); in assay [10] it was -71.7% (active); in [11] it was 51.8%; in assay [12] it was 79.2%. Also, the growth is 59.1% in assay [13]; 88.6% in assay [14]; 31.1% in assay [15]; 74.4% in assay [16]; 92.6% in assay [17]; 69.4% in [18]. The growth is 1.56% (active) in [19] and -10.6% (active) in [20].

With `CCc1ccc(-c2nc(SCC(=O)NC3CCCCC3)n[nH]2)cc1`, the growth was 88.6% in assay [1]; 101% in [2]; 85.4% in assay [3]; 98.7% in assay [4]; 89.3% in [5]; 77.1% in assay [6]. The growth in assay [7] is 61.5%; in assay [8], 57.8%; in assay [9] it was 67.8%; in assay [10], 108%; in [11], 10.2%; in [12], 42.1%. For the same compound, the growth in assay [13] is 76.4%; in [14], 69.8%; in assay [15], 88.8%; in assay [16], 64.2%; in assay [17] it was 85.9%; in [18] it was 86.4%. Besides, the growth in assay [19] is 55.3%; in [20], 61.6%.

For the compound `COc1ccc(Cl)cc1Nc1nc(C(F)(F)F)ccc1C(=O)N/N=C/c1c(Cl)cccc1Cl`, the growth in assay [1] was 30.6%; in [2] it was 52.1%; in [3], 63.5%; in assay [4], 55.5%; in assay [5], 29.1%; in [6] it was 48.5%. The growth was 13.4% in assay [7]; 52.9% in [8]; 32.3% in assay [9]; 62.2% in [10]; 28.3% in [11]; 60.5% in assay [12]. Besides, the growth in [13] is 63%; in assay [14] it was 31.2%; in assay [15], 67.2%; in [16], 39.2%; in [17] it was 34.9%; in assay [18] it was -21.9% (active). In addition, the growth was 13.8% in assay [19] and 14.4% in assay [20].

Turning to `COc1ccc(-c2ccc(O)c(C(=O)/C=C/c3cc(OC)c(OC)c(OC)c3)c2)cc1`, the growth in [1] was 76.6%; in assay [2], 75%; in assay [3], 96.9%; in assay [4] it was 99.4%; in [5], 78%; in [6], 61.8%. The growth is 71.7% in assay [7]; 67.1% in assay [8]; 62.5% in [9]; 104% in [10]; 84.4% in assay [11]; 79.8% in assay [12]. Moreover, the growth was 94.6% in [13]; 59.7% in assay [14]; 103% in assay [15]; 85.7% in assay [16]; 86.5% in [17]; 124% in assay [18]. Moreover, the figures for the growth in assay [19] and in [20] were 24.2% and 34.3%, respectively.

The values are drawn from PubChem BioAssay (NCI).
